Assay outcomes from PubChem.
The list is not random: actives were taken first. Their share in the collection is about 6.7%.
C diff growth: inhibitors of Clostridium difficile growth. growth activity, negative = inhibition, % at 16 µg/mL (by protocol). Clostridium difficile clinical isolate growth, OD600, 24 h; active compounds read low. 86,000 compounds, 0.25% hits. AID 1259249;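 active means mean growth activity at or below -80% and every replicate also at or below -80%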;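 further: 0% = DMSO wells and -100% = levofloxacin 16 µg/mL wells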
Pf Dd2 growth: inhibitors of Plasmodium falciparum Dd2 growth; 94,000 compounds, 2.3% hits; activity change, % at 10 µM; AID 1159554; P. falciparum Dd2 growth, SYBR Green, 72 h; active compounds read low; in the data active means activity change below about -80%
T cruzi growth: T. cruzi proliferation inhibition; T. cruzi beta-gal in NIH3T3, GalScreen luminescence, 90 h; inhibition, % at 8.34 µM; 77,000 compounds, 5.9% hits;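 active means mean inhibition above about 93%, with at least 55% of replicates each passing it, limit read from the data, passing the limit was not always enough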
* hit, by the source's call; . = not tested or not shown.

SMILES	C diff growth	Pf Dd2 growth	T cruzi growth
Cc1noc(C)c1S(=O)(=O)Nc1ccc2c(c1)C(=O)N([C@H](C)CO)C[C@@H](C)[C@@H](CN(C)S(C)(=O)=O)O2	-2	30	-1
CCC(=O)N(C)C[C@@H]1Oc2cc(-c3ccccc3C)ccc2S(=O)(=O)N([C@H](C)CO)C[C@H]1C	4	-11	-4
O=C(C1CCCC1)N1CC(=O)N2[C@H](CO)[C@H](c3ccc(-c4cccnc4)cc3)[C@H]2C1	-6	-90*	.
O=C(NCC(F)(F)F)[C@@H]1[C@@H](CO)[C@@H]2Cn3c(cccc3=O)[C@H]1N2CC1CC1	-10	6	37
COc1ccc(CN(C)C[C@H]2Oc3c(NC(=O)Nc4ccc(F)cc4)cccc3C(=O)N([C@H](C)CO)C[C@H]2C)cc1	1	-16	-55
C[C@@H]1CN([C@H](C)CO)C(=O)c2cc(NC(=O)NC3CCCCC3)ccc2O[C@@H](C)CCCCO[C@H]1CN(C)Cc1ccc(C(F)(F)F)cc1	3	-94*	34
O=C(NCc1cccc(F)c1)[C@@H]1[C@@H](CO)[C@@H]2Cn3c(ccc(-c4ccccc4)c3=O)[C@H]1N2CC1CC1	0	-2	16
CCCNC(=O)N1[C@H](C#N)[C@@H](c2ccccc2C2=CCCC2)[C@@H]1CO	-2	-89*	.
CN1CCN(C(=O)C[C@@H]2CC[C@H]3[C@@H](COC[C@H](O)CN3C(=O)Nc3ccc(Cl)cc3)O2)CC1	.	8	22
C/C=C/c1ccc2c(c1)O[C@H](CN(C)C(=O)Nc1ccc(F)cc1)[C@H](C)CN([C@@H](C)CO)S2(=O)=O	6	-2	77
C[C@@H]1CN([C@@H](C)CO)C(=O)c2c(c3ccccc3n2C)-c2ccccc2CO[C@H]1CN(C)Cc1cccc(C(F)(F)F)c1	31	-92*	.
O=C(NCC[C@H]1CC[C@H](NC(=O)C2CC2)[C@@H](CO)O1)Nc1ccc(C(F)(F)F)cc1	-99*	-17	-6
CCCC#Cc1ccc([C@H]2[C@@H](CO)N(C(=O)C3CCCCC3)[C@H]2C#N)cc1	-5	-86*	92
C[C@@H]1CN([C@H](C)CO)C(=O)c2cc(N(C)C)ccc2O[C@@H](C)CCCCO[C@H]1CN(C)S(=O)(=O)c1ccc(Cl)cc1	-4	-84*	57
CN1CCN(C(=O)C[C@@H]2CC[C@H]3[C@H](COc4ccc(NC(=O)C5CCC5)cc4C(=O)N3C)O2)CC1	-2	22	.
CO[C@H]1CN(C)C(=O)c2ccc(NC(=O)c3ccc(-c4ccccc4)cc3)cc2OC[C@@H](C)NC[C@H]1C	.	-86*	62
CCCC#Cc1cnc2c(c1)C(=O)N([C@@H](C)CO)C[C@H](C)[C@H](CN(C)C(=O)Nc1cccc(F)c1)O2	1	-88*	.
COCC(=O)N1[C@H](C#N)[C@H](c2ccccc2-c2ccc(C)cc2)[C@H]1CO	10	7	.
COc1cccc(NC(=O)N2CC(=O)N3[C@H](C2)[C@H](c2ccc(C#CCC4CCCC4)cc2)[C@@H]3CO)c1	70	-44	.
COc1ccc(NC(=O)Nc2ccc3c(c2)C(=O)N([C@H](C)CO)C[C@H](C)[C@H](CN(C)S(=O)(=O)c2ccc(C)cc2)O3)cc1	-11	14	27
O=C(C[C@H]1CC[C@@H]2[C@H](COC[C@H](O)CN2C(=O)c2ccccc2)O1)NCCCN1CCOCC1	-1	46	-3
O=S(=O)(c1cccs1)N1CCCCN2[C@H](C1)[C@H](c1ccc(C3=CCCC3)cc1)[C@@H]2CO	-1	15	76
CN1CCN(C(=O)C[C@@H]2CC[C@@H](NC(=O)Nc3ccccc3F)[C@@H](CO)O2)CC1	-1	-6	35
C[C@@H]1CN([C@@H](C)CO)S(=O)(=O)c2ccc(-c3cccc(F)c3)cc2O[C@@H]1CN(C)C	-4	.	-6
C[C@@H]1CN([C@@H](C)CO)C(=O)c2c(c3ccccc3n2C)-c2ccccc2CO[C@@H]1CN(C)Cc1ccc2c(c1)OCO2	18	-83*	.
SMILES	C diff growth	Pf Dd2 growth	T cruzi growth
COc1ccc2c3c(n(C)c2c1)[C@H](CO)NCC31CN(S(=O)(=O)c2ccc(C)cc2)C1	-15	-49	.
COc1ccc(NC(=O)N(C)C[C@@H]2OCCCC[C@H](C)Oc3ccc(N(C)C)cc3C(=O)N([C@H](C)CO)C[C@@H]2C)cc1	-1	-1	41
COc1ccc2c3c(n(C)c2c1)[C@@H](CO)N(C(=O)NC1CCCC1)CC31CN(C)C1	-15	4	.
C/C=C/c1ccc([C@H]2[C@H](CO)N(C(=O)COC)[C@H]2CNC(=O)CC)cc1	-3	-5	0
C[C@H](CO)N1C[C@H](C)[C@H](CN(C)C(=O)C2CCCCC2)Oc2cc(C#CCN(C)C)ccc2S1(=O)=O	2	-20	.
COc1ccc(S(=O)(=O)N(C)C[C@@H]2Oc3cc(C#CC4CCCC4)ccc3S(=O)(=O)N([C@@H](C)CO)C[C@@H]2C)cc1	7	-75	67
C[C@@H]1CN([C@H](C)CO)C(=O)c2cc(NC(=O)Nc3ccc4c(c3)OCO4)ccc2O[C@@H](C)CCCCO[C@@H]1CN(C)S(=O)(=O)c1ccc(F)cc1	5	-84*	38
CO[C@@H]1CN(C)C(=O)c2cc(NC(=O)C3CC3)ccc2OC[C@@H](C)N(Cc2cccc(F)c2)C[C@@H]1C	.	-59	63
OC[C@@H]1CC[C@@H]2O[C@H](CCc3ccc(C#CCc4ccccc4)cc3)[C@@H](n3cc(-c4ccccc4)nn3)C[C@@H]2O1	28	-59	.
O=S(=O)(NCC[C@@H]1CC[C@H](NS(=O)(=O)c2cccc(Cl)c2)[C@@H](CO)O1)c1cccc(F)c1	12	2	8
CN1C(=O)c2cc(NC(=O)C3CCCC3)ccc2OC[C@@H]2O[C@@H](CC(=O)NCC(F)(F)F)CC[C@H]21	-3	8	-39
CC(C)NC(=O)N(C)C[C@H]1Oc2c(NS(=O)(=O)c3ccc(Cl)cc3)cccc2C(=O)N([C@H](C)CO)C[C@H]1C	-3	8	49
CO[C@@H]1CN(C)C(=O)c2ccc(NC(=O)Nc3ccccc3F)cc2OC[C@@H](C)N(CCC(F)(F)F)C[C@H]1C	6	-85*	67
C[C@@H]1CN([C@@H](C)CO)C(=O)c2c(c3ccccc3n2C)-c2ccccc2CO[C@H]1CN(C)S(=O)(=O)c1ccc(C(F)(F)F)cc1	45	-89*	.
C[C@H]1CN([C@@H](C)CO)C(=O)CCCn2cc(nn2)CO[C@@H]1CN(C)C(=O)Nc1cccc(C(F)(F)F)c1	3	-7	28
C[C@H](CO)N1C[C@H](C)[C@H](CN(C)Cc2ccc(C(F)(F)F)cc2)Oc2c(NC(=O)C3CC3)cccc2C1=O	10	11	12
CCCC(=O)N1CCC2(CC1)CN(S(=O)(=O)c1ccc(C)cc1)[C@@H](CO)c1[nH]c3cc(OC)ccc3c12	4	-92*	.
